According to PubChem BioAssay (NCI):
Several values for one entry are separate records, joined by “and”; a condition that tells them apart may be missing. Identical values can stand only once. This is part of a sample that, as a whole, favours compounds with a hit. Of some 79,000 tested, about 15% had one in any assay. Rule as the data show it: active = growth inhibition above about 70%; inactive = the rest. Where a SMILES comes first, the peptide text is derived from it. The star is where a group is joined. Boc = CC(C)(C)OC(=O)*

How the values were obtained:
[1] = NCI Yeast Anticancer Drug Screen. Data for the rad50 strain (AID 155);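 also: 0% = growth of vehicle-only cultures of the same strain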; conditions: S. cerevisiae rad50 strain growth inhibition; at 50.0 µM; active compounds read high
Procedure, shortened: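 Growth of the mutant yeast was measured after compound exposure and referenced to vehicle-treated cultures.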

[2] = NCI Yeast Anticancer Drug Screen. Data for the mec2-1 strain (AID 157); conditions: S. cerevisiae mec2-1 strain, at 50.0 µM, active compounds read high
Procedure, shortened: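 Compounds were applied to mec2-1 yeast cells. Their growth was then compared with that of vehicle-treated cultures to give growth inhibition.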

[3] = NCI Yeast Anticancer Drug Screen. Data for the sgs1 mgt1 strain (AID 161);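 also: 0% = growth of cultures given vehicle only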; conditions: S. cerevisiae sgs1 mgt1 strain, at 50.0 µM, active compounds read high
Procedure, shortened: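 Percent growth inhibition was derived by comparing compound-exposed mutant yeast with vehicle-exposed cultures. The strain carries alterations in DNA damage repair.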

[4] = NCI Yeast Anticancer Drug Screen. Data for the cln2 rad14 strain (AID 165);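 also: 0% = growth equal to vehicle treated cultures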; conditions: S. cerevisiae cln2 rad14 strain, at 50.0 µM, active compounds read high
Procedure, shortened: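 Strain: cln2 rad14 yeast, altered in cell cycle control and DNA damage repair. Read-out: growth inhibition vs vehicle.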

[5] = NCI Yeast Anticancer Drug Screen. Data for the bub3 strain (AID 167); conditions: S. cerevisiae bub3 mutant strain, at 50.0 µM, active compounds read high
Procedure, shortened: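 Whole-cell yeast assay. The mutant strain was incubated with compounds, and growth inhibition was determined by comparison with vehicle-treated cells.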

[6] = NCI Yeast Anticancer Drug Screen. Data for the mlh1 rad18 strain (AID 175); conditions: S. cerevisiae mlh1 rad18 strain growth inhibition; at 50.0 µM; active compounds read high
Procedure, shortened: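 A repair-deficient yeast strain is exposed to test compound, and growth is scored relative to vehicle-treated controls.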

Measured: growth inhibition

O=C(O)/C=C/c1ccccc1
inactive: [1] 15.1% and 41.8% | [2] 16.6% and 2.4% | [3] 27.5% and 7.65% | [4] 14.8% and 7.35% | [5] 4.1% and 19.3% | [6] 22.2% and 31.9%

CC(=O)OCC1OC(n2c(-c3ccccc3)cc(-c3ccccc3)c(C#N)c2=O)C(OC(C)=O)C(OC(C)=O)C1OC(C)=O (stereo unspecified)
inactive: [1] -14.3% and -1.45% | [2] -3.7% and 6.6% | [3] 1.8% and 3.45% | [4] 23.6% and 0.7% | [5] 5.4% and 3.9% | [6] 16% and -2.25%

O=C(CCl)NC(Cc1c[nH]c2ccccc12)C(=O)O (stereo unspecified)
inactive: [1] -7.95% and 9.8% | [2] -50.7% and -0.75% | [3] 1.1% and -0.95% | [4] 23.3% and 14.8% | [5] -10.2% and 8.7% | [6] 4.25% and -1.05%

Nc1ccc(C(F)(F)F)cc1[N+](=O)[O-]
inactive: [1] -33.3% and 12.1% | [2] -19.9% and 5.6% | [3] -49.6% and 12.5% | [4] -43.6% and 10.2% | [5] -35.1% and 3.5% | [6] -22.5% and 9.15%

CN(/N=C/c1ccccc1)C(=N)N
inactive: [1] -3.6% and 5.4% | [2] -5.4% and 4.15% | [3] -10.2% and 13.2% | [4] -40.6% and 11.2% | [5] -12.8% and -5.6% | [6] -2.3% and 2.05%

CC(=O)OCC1OC(n2c(C)c(C)cc(C#N)c2=S)C(OC(C)=O)C(OC(C)=O)C1OC(C)=O (stereo unspecified)
inactive: [1] -18.1% and 18.2% | [2] -10.2% and -13.2% | [3] -4.8% and -4.05% | [4] -23.4% and 18.9% | [5] -2.2% and 18.7% | [6] 4.3% and 14.9%

COC(=O)C(C)NC(=O)C(CCSC)NC(=O)C(Cc1ccccc1)NC(=O)OC(C)(C)C (stereo not drawn) (Boc-Phe-Met-Ala-OMe; configuration not given here)
inactive: [1] -7.05% and 1.75% | [2] -15.3% and 1.15% | [3] 2.4% and 6.3% | [4] 5.05% and 10.7% | [5] 0.15% and -11.9% | [6] 12.4% and -70.9%

COc1cc2c(cc1OC)CN1CCc3cc(OC)c(OC)cc3C1C2 (stereo unspecified)
inactive: [1] -1.3% and 16.1% | [2] -54.6% and 11.9% | [3] -28.2% and 14.3% | [4] 0.7% and 7.8% | [5] -51.4% and 17.4% | [6] -38.5% and 18.1%

O=C(O)CCC(=O)c1ccc2ccccc2c1
inactive: [1] 60% and 8.8% | [2] 21.6% and 6.95% | [3] 44.8% and -5.7% | [4] 11.2% and -14.1% | [5] 9.15% and -23.1% | [6] 44.2% and 40.7%

Clc1ccc(/C=N/N=C/c2ccc(Cl)cc2)cc1
inactive: [1] -52.5% and -17.1% | [2] -28.9% and -16% | [3] -42.2% and -19.6% | [4] -23% and -20.1% | [5] -33.3% and 6.3% | [6] -33.5% and -18.1%

CC(=O)OC1OC(C)C(OC(C)=O)C(OC(C)=O)C1OC(C)=O (stereo unspecified)
inactive: [1] 6.8% and 1.65% | [2] -4.1% and 1.8% | [3] -5.85% and 11.7% | [4] -0.15% and 4.05% | [5] 4.5% and -4.2% | [6] -15.6% and 10.3%

O=C1NC(=O)C(=Nc2c(O)[nH]c(=O)[nH]c2=O)C(=O)N1
inactive: [1] 2.65% and -11% | [2] -11.9% and -14.3% | [3] 2.3% and -10.6% | [4] -25.2% and -31.8% | [5] 1.1% and 16.6% | [6] 12.1% and -13.1%

Cc1ccc(S(=O)(=O)N(C)c2ccccc2)cc1
inactive: [1] -18.6% and -3.7% | [2] -50.7% and -1.25% | [3] -0.55% and 10.2% | [4] 1.2% and -25.4% | [5] 11.8% and 16.3% | [6] -10% and 9.95%

Cc1cc(C)c(C(=O)C(C)C(c2ccccc2)c2ccc(Cl)cc2)c(C)c1 (stereo unspecified)
inactive: [1] -16.4% and -14.6% | [2] -19.2% and -5.7% | [3] -12.8% and -16.1% | [4] 17.8% and -2.55% | [5] -8.7% and -10.6% | [6] -15.2% and -2.45%

COC1OC(COC(=O)c2ccccc2)C(OC(=O)c2ccccc2)C1OC(=O)c1ccccc1 (stereo unspecified)
inactive: [1] -15.4% and 7.8% | [2] -2.5% and -10.2% | [3] -3.65% and -3.95% | [4] -28.1% and -21.9% | [5] 15.9% and -0.85% | [6] 9% and 4.6%

Oc1ccccc1-c1nc2ccccc2o1
inactive: [1] 4.85% and 8.3% | [2] -10.8% and -25.2% | [3] -13.8% and 7.15% | [4] -6.75% and 1.4% | [5] 1.05% and 24.3% | [6] 3.6% and 0.9%

Nc1cc(S(=O)(=O)O)ccc1Cl
inactive: [1] 2.8% and 1% | [2] -15.7% and -2.75% | [3] 11.2% and -20.6% | [4] 10.1% and -43.9% | [5] 6.95% and 14.1% | [6] 3.95% and -13.1%

C[n+]1cccc2ccccc21
inactive: [1] -17.1% and -14% | [2] -11.8% and -2.1% | [3] -40.5% and -8.3% | [4] -10.7% and -59% | [5] 11.5% and 6.7% | [6] -11.6% and -4.15%

CN(C)C
inactive: [1] 17.1% and 2.45% | [2] -30.6% and -27.2% | [3] 10.4% and -17.1% | [4] -3.8% and -97.7% | [5] 9.8% and -21.9% | [6] 7.8% and -135%

CC(C)CC(NC(=O)COc1ccc(Cl)cc1Cl)C(=O)O (stereo unspecified)
inactive: [1] -16.8% and -4.25% | [2] -3.15% and -14.4% | [3] 7.55% and -4.15% | [4] -50.5% and -21.7% | [5] 4.5% and 13.7% | [6] -3.8% and -11.1%

O=C(CCCOc1ccc(Cl)cc1Cl)NC(Cc1c[nH]c2ccccc12)C(=O)O (stereo unspecified)
inactive: [1] -1.3% and 1.5% | [2] 0.15% and -1.95% | [3] 4.3% and -3.6% | [4] 19.1% and 18.7% | [5] -17.6% and -17.1% | [6] 7.2% and 10.7%
